# Assay results from PubChem BioAssay (NCI).
# Values joined by “and” are separate entries in the source; they are usually repeats but may differ in a detail not shown here. Equal entries are not always repeated. The panel holds about 83,000 compounds, 20% with a hit somewhere; the sample as a whole holds those more often.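 Cells were grown in 96-well plates and exposed to the test compound at a single concentration for 48 hours; results are reported as percent growth, with values below 10 considered active.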 Values without a mark were called inactive. Active and inactive are the calls of the source.
# Experiments:
# Assay in all cases: NCI-60 one-dose screen, 48 h (100 = growth as untreated, 0 = no growth, -100 = all killed)
# [1] = test system: SR leukemia; conditions: 10 µM unless noted
# [2] = test system: RPMI-8226 leukemia
# [3] = test system: OVCAR-8 ovarian
# [4] = test system: OVCAR-5 ovarian
# [5] = test system: OVCAR-4 ovarian
# [6] = test system: SK-OV-3 ovarian
# [7] = test system: OVCAR-3 ovarian
# [8] = test system: HS 578T breast
# [9] = test system: NCI/ADR-RES ovarian
# [10] = test system: IGROV1 ovarian
smiles,measurement,setting,value
CN(C(=O)CN1C(=O)/C(=C/c2ccco2)SC1=S)C1CCS(=O)(=O)C1 (stereo not drawn),growth,[1],84.8%
same,growth,[2]; 10 µM unless noted,98%
same,growth,[3]; 10 µM unless noted,96%
same,growth,[4]; 10 µM unless noted,111%
same,growth,[5]; 10 µM unless noted,106%
same,growth,[6]; 10 µM unless noted,91.3%
same,growth,[7]; 10 µM unless noted,99.9%
same,growth,[8]; 10 µM unless noted,111%
same,growth,[9]; 10 µM unless noted,96.4%
CC/C(=C(/c1ccc(O)cc1)c1ccc(OCCN(C)C(=O)COCCOCCNC(=O)c2ccc3c(c2)CN([C@@H]2CCC(=O)NC2=O)C3=O)cc1)c1ccccc1,growth,[2]; 1 µM,99.6%
same,growth,[2]; 10 µM,78.5%
same,growth,[3]; 1 µM,102%
same,growth,[3]; 10 µM,61.1%
same,growth,[4]; 1 µM,96%
same,growth,[4]; 10 µM,86.8%
same,growth,[5]; 1 µM,103%
same,growth,[5]; 10 µM,93%
same,growth,[6]; 1 µM,91.1%
same,growth,[6]; 10 µM,92.8%
same,growth,[10]; 1 µM,63.1%
same,growth,[10]; 10 µM,37.6%
same,growth,[7]; 1 µM,99.1%
same,growth,[7]; 10 µM,95.8%
same,growth,[8]; 1 µM,70.9%
same,growth,[8]; 10 µM,53.9%
same,growth,[9]; 1 µM,106%
same,growth,[9]; 10 µM,102%
CC(=O)Nc1cccc(-n2c(COc3ccc(I)cc3)nc3ccccc32)c1,growth,[1],56.2% and 104%
same,growth,[2]; 10 µM unless noted,75.8% and 110%
same,growth,[3]; 10 µM unless noted,97.1% and 117%
same,growth,[4]; 10 µM unless noted,103% and 113%
same,growth,[5]; 10 µM unless noted,74.9% and 109%
same,growth,[6]; 10 µM unless noted,96.8% and 111%
same,growth,[7]; 10 µM unless noted,88.8% and 87.7%
same,growth,[8]; 10 µM unless noted,62.4% and 115%
same,growth,[9]; 10 µM unless noted,76.6% and 111%
COc1cccc(C(N)=Nc2ccc(OCCCCCCCCn3cncn3)cc2)c1,growth,[1],10.4%
same,growth,[2]; 10 µM unless noted,14.2%
same,growth,[4]; 10 µM unless noted,29.6%
same,growth,[5]; 10 µM unless noted,55.5%
same,growth,[6]; 10 µM unless noted,41.7%
same,growth,[10]; 10 µM unless noted,27.3%
same,growth,[8]; 10 µM unless noted,37.2%
CC/C(=C(/c1ccc(O)cc1)c1ccc(OCCN(C)C(=O)CCOCCNC(=O)Cc2ccc3c(c2)CN([C@@H]2CCC(=O)NC2=O)C3=O)cc1)c1ccccc1,growth,[2]; 1 µM,88%
same,growth,[2]; 10 µM,78.3%
same,growth,[3]; 1 µM,87.8%
same,growth,[3]; 10 µM,34.7%
same,growth,[4]; 1 µM,97.5%
same,growth,[4]; 10 µM,86.7%
same,growth,[5]; 1 µM,102%
same,growth,[5]; 10 µM,75.7%
same,growth,[6]; 1 µM,88.7%
same,growth,[6]; 10 µM,79.6%
same,growth,[10]; 1 µM,57.5%
same,growth,[10]; 10 µM,30.4%
same,growth,[7]; 1 µM,102%
same,growth,[7]; 10 µM,68.4%
same,growth,[8]; 1 µM,61.4%
same,growth,[8]; 10 µM,30.4%
same,growth,[9]; 1 µM,109%
same,growth,[9]; 10 µM,99.6%
Cc1[nH]nc2ccc3nc(-c4cnn(CCO)c4)c4c(c3c12)CCCC4,growth,[1],13.8%
same,growth,[2]; 10 µM unless noted,33.8%
same,growth,[3]; 10 µM unless noted,48.7%
same,growth,[4]; 10 µM unless noted,90.4%
same,growth,[5]; 10 µM unless noted,63.1%
same,growth,[6]; 10 µM unless noted,9.64% (active)
same,growth,[7]; 10 µM unless noted,90.2%
same,growth,[8]; 10 µM unless noted,-2.52% (active)
same,growth,[9]; 10 µM unless noted,73.5%
COC(=O)c1ccc(-c2c(-c3ccccc3)c(F)c3oc(C(=O)OC)c(N)c3c2-c2ccccc2)cc1,growth,[1],76.9%
same,growth,[2]; 10 µM unless noted,101%
same,growth,[3]; 10 µM unless noted,105%
same,growth,[4]; 10 µM unless noted,96.6%
same,growth,[5]; 10 µM unless noted,97.6%
same,growth,[6]; 10 µM unless noted,98.7%
same,growth,[7]; 10 µM unless noted,103%
same,growth,[8]; 10 µM unless noted,91.1%
same,growth,[9]; 10 µM unless noted,94.3%
Cc1cc(=O)oc2cc(OCC(O)CNN3C(=O)c4cccc5c(N6CCN(C)CC6)ccc(c45)C3=O)ccc12 (stereo not drawn),growth,[1],81.1%
same,growth,[2]; 10 µM unless noted,97.4%
same,growth,[3]; 10 µM unless noted,91.4%
same,growth,[4]; 10 µM unless noted,112%
same,growth,[5]; 10 µM unless noted,99.1%
same,growth,[6]; 10 µM unless noted,116%
same,growth,[7]; 10 µM unless noted,103%
same,growth,[8]; 10 µM unless noted,87.4%
same,growth,[9]; 10 µM unless noted,89.4%
